Data reported in PubChem BioAssay AID1233 (SRMLSC, 2008).
Measured potencies and affinities stand elsewhere. The source made the active and inactive calls.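 The calls were made as follows: active = a dose-response curve fit returns a half-maximal inhibitory concentration, extrapolated values included; inactive = the fit returns no such concentration.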

biological target: HMG-CoA reductase [Enterococcus faecalis] (UniProt Q9FD70); experiment: class II HMG-CoA reductase inhibition potency – biochemical, Enterococcus faecalis, confirmation (AID 1233); details: purified E. faecalis HMGR, NADPH absorbance 340 nm kinetics; series mostly up to 100 µM

| SMILES | outcome |
| --- | --- |
| O=C(Nc1ccccc1)N1C2CCC1CC(O)(c1cccnc1)C2 (stereo not drawn) | inactive |
| CCc1c(C)sc(NC(=O)C2CC2c2ccccc2)c1C(N)=O (stereo not drawn) | inactive |
| CN(CCOC(=O)c1cccc(Br)c1)C(C)(C)C | inactive |
| COc1ccc(CN2CCNC(=O)C2CC(=O)NCCc2c[nH]c3ccccc23)c(OC)c1 (stereo not drawn) | inactive |
| O=C(OCC(=O)N1CCN(C(=O)c2ccco2)CC1)c1cc(-c2ccco2)nc2ccccc12 | inactive |
| COc1cc(/C=C2/C(=O)ON=C2C)ccc1OCc1cccc(F)c1 | inactive |
| CC(=O)c1ccc(NC(=O)c2ccc(NC(=O)CCS(=O)(=O)c3cccs3)cc2)cc1 | inactive |
| CCOC(=O)Cc1nn(Cc2ccccc2)c(=O)c2ccccc12 | inactive |
| O=C(N/N=C/c1ccc2c(c1)OCO2)c1ccc(NS(=O)(=O)c2cccs2)cc1 | inactive |
| COc1cc(SC)ccc1C(=O)NCc1ccc(C)cc1 | inactive |
| Cc1ccc(S(=O)(=O)CCC(=O)NCCN2C(=O)S/C(=C\c3ccccc3)C2=O)cc1 | inactive |
| CCCCCCNC(=O)C(=O)NCCc1ccc(Cl)cc1 | inactive |
| O=C(Nc1ccc(Oc2ccccc2)cc1)c1ccc(Cn2c(=O)[nH]c3ccsc3c2=O)cc1 | inactive |
| COc1ccc(C(=O)Nc2ccc(NC(=O)c3cnccn3)cn2)cc1 | inactive |
| C=CCn1c(C)c(C(C)=O)c(N2CCCC2)nc1=S | inactive |
| COC(=O)CSc1ncc(C#N)c(N)n1 | inactive |
| COCc1c(C(=O)Nc2nc(C)cs2)oc2ccccc12 | inactive |
| O=C(COC(=O)c1cc(S(=O)(=O)N2CCCCC2)ccc1N1CCOCC1)NC1CCS(=O)(=O)C1 (stereo not drawn) | inactive |
